Screening results (PubChem BioAssay)
Rows were chosen to be rich in hits. Some 3.4% of all compounds tested hit in one or more screens of this group.
FBW7 activator = human FBW7 E3 ligase activation, primary screen. Q969H0. AlphaScreen FBW7–phospho-cyclin E peptide binding, activator screen. normalized activity (activation), % at 26.1 µM. 650,000 compounds, 0.13% hits. AID 1259310; in the data active = normalized activity above about 1.9%;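 also: purified mutant Fbw7 with reduced substrate affinity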
TEAD-YAP inh = TEAD-YAP interaction inhibition | AID 1259422 | inhibition, % at 9.12 µM | 640,000 compounds, 1.4% hits | HEK-TIYL cells, TEAD-Gal4/YAP UAS-luciferase luminescence; in the data active = inhibition above about 32%;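 also: 0% = median of test compound wells and 100% = reference inhibitor wells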
GPR151 ag = human GPR151 activation | activation, % at 11.2 µM | PathHunter beta-arrestin GPR151 cells, luminescence | 650,000 compounds, 1% hits | Q8TDV0; in the data active = activation above about 4.9%;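 also: 0% = median of compound wells and 100% = cells with positive control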
MITF primary = human MITF inhibition, primary screen; AID 1259374; AlphaScreen MITF homodimerization, bead proximity signal; inhibition, % at 2.6 µM; 650,000 compounds, 0.91% hits; in the data active = inhibition above about 50%;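 also: 0% = vehicle wells with protein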
Target sequence (O75030 whole entry, looked up): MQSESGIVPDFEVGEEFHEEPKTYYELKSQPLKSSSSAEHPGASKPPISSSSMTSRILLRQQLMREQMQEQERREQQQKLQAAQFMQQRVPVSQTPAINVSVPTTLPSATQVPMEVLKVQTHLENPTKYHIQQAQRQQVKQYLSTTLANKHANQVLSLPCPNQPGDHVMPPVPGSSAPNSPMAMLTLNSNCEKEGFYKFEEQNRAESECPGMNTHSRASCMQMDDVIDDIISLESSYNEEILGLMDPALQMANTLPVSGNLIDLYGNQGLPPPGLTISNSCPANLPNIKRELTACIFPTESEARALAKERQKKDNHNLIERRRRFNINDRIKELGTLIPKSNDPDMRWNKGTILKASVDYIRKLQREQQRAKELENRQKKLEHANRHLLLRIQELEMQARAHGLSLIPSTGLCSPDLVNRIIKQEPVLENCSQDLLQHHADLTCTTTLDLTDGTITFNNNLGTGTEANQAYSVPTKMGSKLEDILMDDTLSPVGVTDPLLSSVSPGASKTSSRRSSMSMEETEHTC
GPR151 conf act = human GPR151 activation, confirmation screen. shares compounds with GPR151 ag. GPR151 PathHunter beta-arrestin cells, luminescence, 90 min; % of EA-reagent control over plate median. activation, % at 11.2 µM. 6,700 tested, under 10 active. AID 1508609;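 active = mean percent activation across replicates above the confirmation screen cutoff of 4.91%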
GPR119 ag = GPR119 activation, counter-screen for GPR151 activators; shares compounds with GPR151 ag; GPR119 PathHunter beta-arrestin cells, luminescence, 90 min; 0 = compound-well median, 100 = enzyme-acceptor control; activation, % at 11.2 µM; 6,700 compounds, 0.3% hits;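 active = mean percent activation in the counterscreen above 29.09%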;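 also: counterscreen on off-target GPR119 to flag nonselective hits from the GPR151 activator screen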
The depositor's hits bear a star; x = no result shown; ! = repeats disagree.

SMILES | FBW7 activator | TEAD-YAP inh | GPR151 ag | MITF primary | GPR151 conf act | GPR119 ag
O=C(CCSc1ccc(Cl)cc1)N/N=C/c1ccccc1 | 0 | -2 | 2 | 8 | x | x
Cc1cc(F)ccc1S(=O)(=O)Nc1cc2c(C(=O)O)c(C)oc2c2ccccc12 | 0 | 3 | 6.4* | 1 | 0 | -1
CN(C)c1ccc(/C=N/NC(=O)c2cc(O)cc(O)c2)cc1 | 1 | 2 | -2 | 22 | x | x
COc1nc(NCCCN2CCCC2=O)nc(-c2ccc(C(N)=O)cc2)n1 | 1 | -7 | 8.5* | 25 | 0 | -3
CCCCOc1ccc(/C=c2\sc3nc(-c4ccncc4)nn3c2=O)cc1 | 0 | 9 | 5.1* | 0 | 0 | -2
Nc1c(C(=O)Nc2ccc(F)cc2)sc2nc(-c3ccc4c(c3)OCO4)ccc12 | 0 | -13 | 0 | -15 | x | x
CC(=O)c1cccc(NC(=O)CSc2nnc(-c3cc4ccccc4cc3O)n2C)c1 | 0 | 12 | 5.0* | -1 | 0 | -2
O=C(Nc1ccc2c(c1)oc1ccccc12)c1ccc(-c2ccc(Cl)cc2)o1 | 0 | -1 | 3 | -3 | x | x
Cc1cc(C)c(-c2nnc(-c3ccco3)o2)c(C)c1 | 0 | -11 | 1 | 11 | x | x
CC1(C)CC(=O)C(C=Nc2ccc(NC3=C(C#N)C(=O)CC(C)(C)C3)cc2)=C(O)C1 | 0 | -1 | 7.1* | 16 | 1 | -2
Cc1cc(C)nc(SCC(=O)NNC(=O)c2ccccc2Br)n1 | 0 | 11 | 6.0* | 20 | 0 | 0
CN(C)c1ccc(CN(C(=O)c2ccccc2[N+](=O)[O-])C2CCS(=O)(=O)C2)cc1 (stereo unspecified) | 0 | -8 | -1 | 20 | x | x
Cc1cc(=O)[nH]c2nnc(SCC(=O)N3CCCCCC3)n12 | 0 | 4 | 6.1* | -4 | 0 | 0
CCOc1c(Br)cc(C2C(C(=O)N3CCOCC3)=C(C)NC3=C2C(=O)CCC3)cc1OC (stereo unspecified) | 0 | 4 | 6.2* | -1 | 0 | -1
COC(=O)C1=C(C)NC(=O)NC1c1cc(Br)c(OC)c(OC)c1 (stereo unspecified) | 0 | -8 | -2 | -13 | x | x
COC(=O)c1ccccc1NC(=O)CN(c1cc(OC)ccc1OC)S(C)(=O)=O | 0 | -7 | 5.6* | -6 | 0 | 8
O=C(COC(=O)C1CC(=O)N(c2ccc(Cl)cc2)C1)c1ccc(Cl)cc1 (stereo unspecified) | 0 | 0 | -1 | 11 | x | x
COc1cc(/C=C/c2[nH]c(=O)[nH]c(=O)c2[N+](=O)[O-])cc(OC)c1OC | 0 | -3 | 7.7* | 10 | -1 | -4
O=C(Nc1ccc2c(c1)C(=O)N(c1ccc(Oc3ccc(Cl)cc3)cc1)C2=O)c1ccc(Br)cc1 | 0 | 2 | 1 | 9 | x | x
N#C/C(=C\Nc1ccc(F)c([N+](=O)[O-])c1)c1nc(-c2cccc([N+](=O)[O-])c2)cs1 | 0 | -3 | 8.8* | -8 | -1 | 4
COc1ccc(OCC#CCNC(C)(C)C)cc1 | 0 | 5 | 8.7* | 9 | 1 | -6
COC(=O)C(NC(=O)c1ccc(Br)cc1)c1ccccc1 (stereo unspecified) | 0 | 16 | 9.0* | -4 | 2 | 12
Cn1c(Nc2cc(NC3CCN(Cc4ccccc4)CC3)nc(N)n2)nc2ccccc21 | 0 | -4 | -1 | 13 | x | x
Cc1c([N+](=O)[O-])cc(NC(=O)C(F)(F)F)cc1[N+](=O)[O-] | 0 | 3 | 0 | -2 | x | x
CC(=O)N1CCN(Cc2nc3cc(NC(=O)c4ccc(Cl)cc4)ccc3n2C)CC1 | 0 | -5 | 5.4* | 0 | 0 | 1
SMILES | FBW7 activator | TEAD-YAP inh | GPR151 ag | MITF primary | GPR151 conf act | GPR119 ag
O=C(Nc1ccc(N2CCOCC2)cc1)c1ccnc(Nc2ccc(N3CCOCC3)cc2)c1 | 0 | -4 | 0 | 9 | x | x
CCOc1cc(C2CC(=O)NC3=C2C(=O)C(C(=O)OC)C(C)C3)cc(Cl)c1O (stereo unspecified) | 0 | -12 | 8.3* | -6 | 0 | -4
O=C(Nc1nc2ccc3ccccc3c2s1)c1ccc(S(=O)(=O)N2CCc3ccccc32)cc1 | 0 | -3 | 0 | 7 | x | x
CC(=O)c1ccc(NC(=O)c2cnn3c(C(F)(F)F)cc(-c4ccco4)nc23)cc1 | 0 | 6 | 6.8* | 17 | 0 | -9
C/C(=N\NC(=O)CCc1ccccc1)c1ccc(Br)cc1 | 0 | 1 | 5.9* | 1 | 1 | 6
CC(C(=O)Nc1cccc([N+](=O)[O-])c1)N1C(=O)C2C3C=CC(C4CC34)C2C1=O (stereo unspecified) | 0 | -1 | 8.6* | 9 | 0 | -9
CCOC(=O)c1c(NC(=O)c2cc3cc(Cl)ccc3oc2=O)sc(C(C)=O)c1C | 0 | 6 | 8.1* | 1 | -1 | -15
O=C(Nc1nnc(S(=O)(=O)N2CCCCC2)s1)c1ccc(Cl)cc1 | 0 | 5 | 5.6* | -5 | 0 | -9
CCOc1ccc(/C=C(\C#N)c2[nH]nc(N)c2C#N)cc1OC | 0 | -12 | 5.6* | 5 | 0 | -7
Oc1ccc2ccccc2c1C=NCC1CCCO1 (stereo unspecified) | 0 | -1 | -1 | -11 | x | x
COc1cc(OC)cc(-n2nc(C(=O)NCCc3ccc(OC)c(OC)c3)c3ccccc3c2=O)c1 | 0 | 3 | 0 | 5 | x | x
Cc1ccc(S(=O)(=O)n2c(SCC(=O)NCCc3ccccc3)nc3ccccc32)cc1 | 0 | -7 | 5.4* | 8 | 0 | 6
c1csc(-c2nnc(N3CCOCC3)c3ccccc23)c1 | 0 | 6 | 5.9* | 5 | 0 | 2
CN(c1ccccc1)S(=O)(=O)c1ccc(C(=O)OC2CCOC2=O)cc1 (stereo unspecified) | 0 | -5 | 11* | 3 | 0 | -3
O=c1c(NC2CC2)c(N2CCN(c3ccc4cccc(-c5ccccc5F)c4n3)CC2)c1=O | 0 | 60* | 5.3* | 3 | 1 | 31*
COC(=O)C1C(=O)C2=C(CC1C)NC(=O)CC2c1cc(OC)c(O)c([N+](=O)[O-])c1 (stereo unspecified) | 0 | -4 | 0 | -8 | x | x
COC(=O)[C@@H]1CCCN1Cc1ccc2c(c1)CN(Cc1c[nH]c3ccccc13)CCO2 | 0 | -4 | 6.9* | 9 | 0 | 1
COc1cccc2cc(C(=O)Nn3cnnc3)c(=O)oc12 | 0 | 12 | 0 | 7 | x | x
c1coc(Cn2nnnc2CN2CCCC(c3[nH]ncc3-c3ccncc3)C2)c1 (stereo unspecified) | 0 | -1 | -1 | 10 | x | x
CC1Sc2cc(S(=O)(=O)CCC(=O)Nc3ccccc3F)ccc2NC1=O (stereo unspecified) | 0 | -3 | 5.3* | -1 | 0 | -7
CNC(=O)c1ccccc1Nc1cc(Nc2ncccn2)ncc1C(F)(F)F | 0 | 24 | -1 | 21 | x | x
O=C(NCc1cccc(Oc2ccc(F)cc2)c1)c1cccnc1 | 0 | -50 | -1 | -2 | x | x
